Data: the supplement of paper PMC10338343
± gives the standard deviation. Whole data set: some 3,000 sequences, median “pre-steady-state target cleavage rate” near 0.0079, cut for the highest 2% near 0.2. For the sample, the highest values were picked, then their nearest neighbours and some sequences at random.

The sequences below were run on MILI (PIWIL2) piRISC loaded with piRNA #2 (26 nt) (assay: pre-steady-state target cleavage rate (min^-1); MIWI and MILI are mouse PIWI proteins and EfPiwi is from a freshwater sponge; tags in brackets are library labels; higher = faster piRNA-guided slicing of the target). Details: guide: piRNA #2 5'p-UUAGGUAACCCAGUAGAUCCAGAGGA; auxiliary factor: 500 nM mouse GTSF1.
Description: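 Cleave-'n-Seq: a library of target RNAs (target site embedded in constant flanks, ACAGCATTCCGCGTTAGTGATATCCG... 5' flank; DNA-blocked outside the site) at 0.1 nM was incubated with 1 nM active mouse MILI or MIWI piRISC (synthetic 5'-monophosphorylated piRNA guide) with or without 500 nM mouse GTSF1 at 33 °C for 1 min to 16 h. Uncleaved targets were sequenced and normalised to non-target controls, and the pooled three trials were fitted to a burst-and-steady-state model to give the pre-steady-state cleavage rate (min^-1; k3 is constrained to at most 1e-4). Sequence is the target site only; target names encode pairing extent (gX:gY) and contiguous / 1-mismatch / 2-mismatch / bulge geometry. Fits with R² ≤ 0 are excluded.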

| Sequence | pre-steady-state target cleavage rate |
| --- | --- |
| CUUAUCCUCUGGAUCCUACUGGGUUACCUAA | 0.0665 ± 0.018 |
| CUUAACGUCUGGAUCUACUGGGUUACCUUA | 0.0827 ± 0.015 |
| CUUAUCCUCUGGAUCUACUGGGUUACCUA | 0.159 ± 0.032 |
| CUUAUCCUCUCCUUCUACUGGGUUACCUAA | 0.106 ± 0.023 |
| CUUAUCCUCUGGUUCUACUGGGAUACCUAA | 0.188 ± 0.078 |
| CUUAUCCUCUGGAUCAACUGGGUUUCCUAA | 0.199 ± 0.072 |
| CUUAUCCUCUGAAUCUACUGGGUUACCUAA | 0.109 ± 0.023 |
| CUUAUGCUCUGGAUCUACUGCGUUACCUAA | 0.0127 ± 0.0036 |
| CUUAUCCUCUGGAUCUACUGGGUUUCCUUA | 0.413 ± 0.15 |
| CUUAAGGACUGGAUCUACUGGGUUACCUAG [g2:g22:cont:t1G] | 0.0474 ± 0.017 |
| CUUAUCCUCUGGAUCUAUGGGUUACCUAA | 0.0334 ± 0.0086 |
| CUUAAGCUCUGGAUCUUCUGGGUUUCCUAA | 0.0561 ± 0.017 |
| CUUAAGCUCUGGUAUCUACUGGGUUACCUAA | 0.15 ± 0.038 |
| CUUAAGCUCUGGUUCUACUGGGUUACCUAA | 0.131 ± 0.027 |
| CUUAAGCUCUGGAUGUACUGGGUUUCCUAA | 0.0435 ± 0.021 |
| CUUAUCCUCUGGUUCUACUGGGUUACCUUA | 1.12 ± 0.39 |
| CUUAAGGUGUGGAUCUACUGGGUUACCUUA | 0.0353 ± 0.011 |
| CUUAUCCUCUGGAUCUACUGGGUAUGCUAA | 0.092 ± 0.023 |
| CUUAUCGUCAGGAUCUACUGGGUUACCUAA | 0.03 ± 0.012 |
| CUUAACCUCUUGGAUCUACUGGGUUACCUAA | 0.245 ± 0.072 |
| CUUAAGGUCUGCAUCUACUGGGUUACCAAA | 0.0157 ± 0.0062 |
| CUUAACCUCUGGAACUACUGGGUUUCCUAA | 0.311 ± 0.14 |
| CUUAAGCCUGGAUCUACUGGGUUACCUAA | 0.104 ± 0.026 |
| CUUAAGCUCUGGAUCUACUGGGUUUCCUAA | 0.107 ± 0.025 |

| Sequence | pre-steady-state target cleavage rate |
| --- | --- |
| CUUAUCCUCUGGAUGUAGUGGGUUACCUAA | 0.0679 ± 0.01 |
| CUUAACCUCUGCAUCUACUGGGUUACGUAA | 0.155 ± 0.069 |
| CUUAUCCUCUGGAUCUACUGGAUUACCUAA | 0.0307 ± 0.0083 |
| CUUAACCUCUGGAUCUACUGGGUUUCCUUA | 0.225 ± 0.066 |
| CUUAUCCUCUAGGAUCUACUGGGUUACCUAA | 0.049 ± 0.012 |
| CUUAACCUCUGGUUCAACUGGGUUACCUAA | 0.117 ± 0.035 |
| CUUAACCUCUGGAUCUACGGGGUUACCUAA | 0.0813 ± 0.012 |
| CUUAUCCUCUGGAUGUACUGGGUUACCUAA | 0.108 ± 0.022 |
| CUUAAGCUCUGGAUCUAAUGGGUUACCUAA | 0.0186 ± 0.0042 |
| CUUAACCUCUGGAUCUACUGGGUUUCGUAA | 0.128 ± 0.044 |
| CUUAUCCUCUGCAUCUACUGGGUUACCUAA | 0.275 ± 0.056 |
| CUUAUCCUCUGCAUCUACUGCGUUACCUAA | 0.0198 ± 0.0066 |
| CUUAAGCUCUGGAUCUACUGGGUUAGCUAA | 0.094 ± 0.018 |
| CUUAUCCUCUCGAUCUACUCGGUUACCUAA | 0.0053 ± 0.0015 |
| CUUAUCCUCUGGAACUACUGGGUAACCUAA | 0.0599 ± 0.022 |
| CUUAUCCUCUGGUUCUACUGGGUUACCUAA | 0.469 ± 0.1 |
| CUUAUCCUCUGGUUCUACUGGGUUUCCUAA | 2.2 ± 1.7 |
| CUUAUCCUCUGGUUCUAGUGGGUUACCUAA | 0.134 ± 0.028 |
| CUUAACCUCUGGAGCUACUGGGUUACCUAA | 0.226 ± 0.049 |
| CUUAAGCUCUGGAUCUACUGGGUGUACCUAA | 0.0345 ± 0.0091 |
| CUUAACCUCUGGAUCUUCUGGGUUACCUAA | 0.0795 ± 0.017 |
| CUUAACCUCUGGAUCUUCUGGGUUUCCUAA | 0.243 ± 0.083 |
| CUUAACCUCUGGUUCUACUGGGUUACGUAA | 0.12 ± 0.043 |
| CUUAUCCUCUGGUUGUACUGGGUUACCUAA | 0.151 ± 0.031 |

| Sequence | pre-steady-state target cleavage rate |
| --- | --- |
| CUUAUCCUCUGGUUCUACUGGGUUACCAAA | 0.453 ± 0.15 |
| CUUAACCUCUGGAUCUACUGGGUUACCUUA | 0.111 ± 0.026 |
| CUUAUCCUCUGGAGCUACUGGGUUACCUAA | 0.238 ± 0.052 |
| CUUAACCUCUGGAUCUACUGGGUUACCUAA [g2:g25:cont:t1A] | 0.101 ± 0.02 |
| CUUAAGGAGUGGAUCUACAGGGUUUCCUAA | 0.056 ± 0.012 |
| CUUAAGGUCUGGAUCUACUGGGUUACCUUAA | 0.0607 ± 0.015 |
| CUUAACCUCUGGUUCUACUGGGUAACCUAA | 0.14 ± 0.044 |
| CUUAUCCUCUGGAUCUACUGGGCUUACCUAA | 0.0139 ± 0.005 |
| CUUAAGGUCUGGGUCUACUGGGUUACCUAA | 0.0913 ± 0.015 |
| CUUAUCCUCUGGAUCUACUGGGUUACCAAA | 0.13 ± 0.023 |
| CUUAAGCUCUCCUUCUACUGGGUUACCUAA | 0.0472 ± 0.016 |
| CUUAUCCUCUGGAUCUACUGGGUUUGCUAA | 0.216 ± 0.041 |
| CUUAUCCUCUGGGAUCUACUGGGUUACCUAA | 0.137 ± 0.023 |
| CUUAUCCUCUGGUUCUACUGCGUUACCUAA | 0.0261 ± 0.0078 |
| CUUAUCCCUCUGGAUCUACUGGGUUACCUAA | 0.0911 ± 0.022 |
| CUUAACCUCUGAUCUACUGGGUUACCUAA | 0.0852 ± 0.019 |
| CUUAAGGAGACCUAGAUCUGGGUAACCAAA | < 0.0001 |
| CUUAAGGUCUGGAUCUACUGGGUUACCUAU [g2:g23:cont:t1U] | 0.101 ± 0.014 |
| CUUAUCCUCUGGAUCUCUGGGUUACCUAA | 0.0227 ± 0.01 |
| CUUAAGCUCUGGAUCUACUGGGUUUGCUAA | 0.144 ± 0.031 |
| CUUAAGCACUGGAUCUACUGGGUUACCUAA | 0.113 ± 0.02 |
| CUUAUCCUCUGGUUCAACUGGGUUACCUAA | 0.225 ± 0.063 |
| CUUAACCUCUGGCAUCUACUGGGUUACCUAA | 2.04 ± 1.1 |
| CUUAACCUCUGGCUCUACUGGGUUACCUAA | 0.8 ± 0.2 |
